Measurements published in PubChem BioAssay (NCI).
The panel holds about 83,000 compounds, 20% with a hit somewhere; the sample as a whole holds those more often.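 Activity criterion: percent growth below 10, measured after cells in 96-well plates were exposed to a single compound concentration for 48 hours.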 Unmarked numbers belong to inactive results. The source made the active and inactive calls.

What was measured:
Experiment in all cases: NCI-60 one-dose screen, 48 h (100 = growth as untreated, 0 = no growth, -100 = all killed)
SK-MEL-2 melanoma = settings: 10 µM unless noted
EKVX NSCLC = settings: 10 µM
SN12C renal = settings: 10 µM unless noted
UO-31 renal = settings: 10 µM unless noted
TK-10 renal = settings: 10 µM unless noted
ACHN renal = settings: 10 µM unless noted
CAKI-1 renal = settings: 10 µM unless noted
A498 renal = settings: 10 µM unless noted
CCRF-CEM leukemia = settings: 10 µM
MOLT-4 leukemia = settings: 10 µM unless noted
SR leukemia = settings: 10 µM unless noted
RPMI-8226 leukemia = settings: 10 µM unless noted
OVCAR-8 ovarian = settings: 10 µM unless noted
OVCAR-5 ovarian = settings: 10 µM unless noted
OVCAR-4 ovarian = settings: 10 µM unless noted
SK-OV-3 ovarian = settings: 10 µM unless noted
IGROV1 ovarian = settings: 10 µM unless noted
OVCAR-3 ovarian = settings: 10 µM unless noted
HS 578T breast = settings: 10 µM unless noted
NCI/ADR-RES ovarian = settings: 10 µM unless noted

SMILES	growth (SK-MEL-2 melanoma)	growth (EKVX NSCLC)	growth (SN12C renal)	growth (UO-31 renal)	growth (TK-10 renal)	growth (ACHN renal)	growth (CAKI-1 renal)	growth (A498 renal)	growth (CCRF-CEM leukemia)	growth (MOLT-4 leukemia)	growth (SR leukemia)	growth (RPMI-8226 leukemia)	growth (OVCAR-8 ovarian)	growth (OVCAR-5 ovarian)	growth (OVCAR-4 ovarian)	growth (SK-OV-3 ovarian)	growth (IGROV1 ovarian)	growth (OVCAR-3 ovarian)	growth (HS 578T breast)	growth (NCI/ADR-RES ovarian)
CC/C(=N\Nc1nc2ccccc2n1C)c1ccccn1	37.6%	6.6% (active)	13.6%	-10.3% (active)	33.5%	0.59% (active)	2.28% (active)	-20.7% (active)	7.72% (active)	1.52% (active)	3.71% (active)	10.4%	15.5%	29%	11.5%	11.6%	13.6%	25.8%	48.4%	-5.99% (active)
COc1cc(-c2c3c(cn2CCN2CCCCC2)-c2oncc2CC3)cc(OC)c1OC	106%	102%	101%	80.2%	100%	89.7%	87%	90.9%	103%	100%	92.5%	108%	101%	85.3%	100%	93.7%	104%	113%	99.3%	97.3%
O=C(O)CC1Cc2ccccc2C1C(=O)O (stereo not given)	101%	105%	95.2%	79.6%	96.5%	109%	104%	90.3%	85.7%	82.3%	-8.39% (active)	110%	101%	108%	113%	102%	110%	102%	104%	99.5%
COc1nc(OC)nc(-c2cc(-c3cc(OC)c(OC)c(OC)c3)no2)n1	108%	103%	94.6%	71.3%	101%	108%	96.1%	82.5%	91.3%	92.6%	95.6%	90.4%	98.3%	115%	106%	116%	121%	116%	95.2%	98.9%
COc1cc2ncnc(-n3ncc4cc(NC(=O)Nc5ccc(Cl)c(Cl)c5)ccc43)c2cc1OC	-26.6% (active)	-16.1% (active)	3.99% (active)	-17.2% (active)	-14.1% (active)	-61.6% (active)	8.96% (active)	-22.7% (active)	22.3%	9.19% (active)	9.64% (active)	-0.257% (active)	2.71% (active)	-33.1% (active)	-32.3% (active)	-24.9% (active)	-58.3% (active)	-65.5% (active)	-5% (active)	-30.7% (active)
Nc1nc2c(c3ncncc13)C(c1cccc(C(F)(F)F)c1)Cc1ncncc1-2 (stereo not given)	48.2%	48%	55.2%	51%	50.6%	45%	34.5%	-6.07% (active)	13.5%	29.2%	32.9%	26.8%	57.6%	77.4%	39.8%	32.9%	54.4%	2.43% (active)	18.2%	15.3%
COC(=O)c1ccc2[nH]c(O)c(C(=Nc3ccc(N(C)C(=O)CN4CCN(C)CC4)cc3)c3ccc(N)cc3)c2c1	93.1%	95.5%	50.4%	75.6%	76.4%	94.7%	63.9%	92.7%	60.4%	52.3%	3.76% (active)	84%	116%	77.8%	73.7%	85.6%	46.6%	96.2%	45.2%	113%
CC(=O)Nc1nc(C)c(C(=O)N/N=C/c2cccs2)s1	19.3%	107%	92.6%	79.8%	144%	95.9%	111%	92.4%	84.6%	84.1%	81.4%	61.9%	112%	99%	112%	87.7%	-4.95% (active)	121%	85.5%	99.2%
